This is a sample that favours compounds with a hit; in the whole collection about 3.8% have one here.
HepG2 tox-1 = kills HepG2 cells in TGF-b inhibitor counter-screen. HepG2 CAGA-GFP viability, ATP luminescence, 18 h. Potency, µM (doses to about 46.1 µM), without a hit: top-dose activity change, negative = cytotoxicity, most hits filed as cytotoxic. hit rate 0.76% among 410,000. AID 588856
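CellTiter-Glo luminescence gave cytotoxicity after 18 hours at 37 degrees C. The cells were HepG2 CAGA-GFP in 1% FBS DMEM, stimulated with 500 pg/mL TGF-beta after compound addition. %Activity was normalised to no-cell wells (complete cell-killing) and DMSO (no toxicity), and curves were fitted and classified.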
S2 tox = viability counter-screen for ATXN expression inhibitors; S2 cells (HEK-293 line with an ATXN2-luciferase reporter) viability, CellTiter-Fluor protease fluorescence, 24 h; Potency, µM (series often up to 56.7 µM), hits mostly cytotoxic; hit rate 0.49% among 400,000; also: nearly all actives have a fitted effect of over 40% in size
HT1080 IDH1KD tx = HT-1080 IDH1 knockdown cell toxicity (counter line); Potency, µM (top dose mostly 46.1 µM), inactives show top-dose activity, negative = toxicity, most hits filed as cytotoxic; AID 686971; HT-1080 IDH1 knockdown viability, ATP luminescence, 48 h; hit rate 2% among 360,000;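 also: 0% = DMSO wells and -100% = cell-free medium wells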
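IDH1KD HT-1080 cells, 750/well, RPMI + 5% FBS; compound pinned after 2 h settling; 48 h, 37 °C; CellTiter-Glo luminescence; % activity normalised to DMSO and no-cell wells; curves fitted, classed by r2 and efficacy.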
TGFb inhibitor = inhibitors of TGF-b signaling; HepG2 CAGA-GFP TGF-b/SMAD3 reporter, GFP fluorescence, 18 h; TGF-beta stimulated, 500 pg/mL final; hit rate 1.2% among 410,000; Potency, µM (series often up to 46.1 µM), for the others: top-dose activity, negative = inhibition, actives largely listed as inhibitors; also: % is scaled to controls: 0 for no effect and ±100 for the full control effect; nearly all actives have a fitted effect of over 65% in size
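HEPG2 CAGA-GFP, 1000 cells/well; 2 h settle, 37 C; cpd via pin tool; TGF-b 500 pg/mL final; 18 h, 37 C; GFP imaging ex488/em500-530; %Activity normalised to -TGF-b and +DMSO controls; CRC fit, curve class.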
HT1080NT lethal = kills 2HG-producing HT-1080-NT fibrosarcoma cells; hit rate 1.6% among 360,000; AID 686970; HT-1080-NT fibrosarcoma viability, CellTiter-Glo ATP luminescence, 48 h; Potency, µM (titrated, usually from 46.1 µM), without a hit: at the top dose activity, negative = less viability, most hits filed as cytotoxic;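 also: NT is the 2HG producing partner of a matched IDH1 knockdown line; 0% = DMSO-treated cells and -100% = media-only wells without cells; nearly all actives have a fitted effect of over 55% in size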
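Viability of the 2HG-overproducing fibrosarcoma line after 48 hours of compound exposure at 37 degrees C was determined by luminescence with CellTiter-Glo, and concentration-effect curves were then fitted and categorized.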
ATXN2 expr inh = inhibitors of ATXN2 expression; hit rate 0.72% among 360,000; AID 1745845; HEK-293 ATXN2-luciferase reporter, luminescence, 24 h; Potency, µM (titrated, usually from 57 µM), for inactives: at the highest dose activity change, negative = inhibition, hits mostly inhibitors; also: % is scaled to controls: 0 for no effect and ±100 for the full control effect; nearly all actives have a fitted effect of over 55% in size
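ATXN2-luciferase reporter cells (luciferase flanked by upstream and downstream ATXN2 gene portions) were treated 24 h at 37 °C with compounds at up to 57 uM. SteadyGlo luminescence gave expression; GF-AFC fluorescence gave viability.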
TGFb CAGA inh = confirmation of TGF-b signaling inhibitors in HepG2 reporter cells; shares compounds with TGFb inhibitor; HepG2 CAGA-GFP TGF-b reporter, GFP fluorescence, 18 h; cells stimulated with TGF-beta, 500 pg/mL; Potency, µM (titrated, usually from 46.1 µM), for the others: top-dose activity, negative = inhibition, usual class: inhibitors; hit rate 63% among 1,600; also: % is scaled to controls: 0 for no effect and ±100 for the full control effect; nearly all actives have a fitted effect of over 65% in size
HepG2 tox-2 = HepG2 cytotoxicity, TGF-b inhibitor counterscreen. shares compounds with TGFb inhibitor. HepG2 CAGA-GFP viability, ATP luminescence, 18 h; cells stimulated with TGF-beta, 500 pg/mL. Potency, µM (series often up to 46.1 µM), for the others: at the top dose activity, negative = cytotoxicity, hits mostly inhibitors. hit rate 27% among 1,600. AID 720535; also: % is scaled to controls: 0 for no effect and ±100 for the full control effect; nearly all actives have a fitted effect of over 70% in size
CCL64 TGFb inh = orthogonal confirmation of TGF-b inhibitors in CCL64 cells; shares compounds with TGFb inhibitor; CCL64 CAGA-GFP reporter, TGF-b stimulated, GFP fluorescence, 18 h; Potency, µM (series often up to 46.1 µM), for inactives: at the highest dose activity, negative = inhibition, actives largely listed as inhibitors; hit rate 41% among 1,600; AID 720536; also: nearly all actives have a fitted effect of over 65% in size
TGFb COP inh = blocks TGF-b signaling in HepG2 COP reporter | shares compounds with TGFb inhibitor | HepG2 COP-GFP TGF-b reporter, GFP fluorescence, 18 h; cells stimulated by added recombinant TGF-beta | Potency, µM (series often up to 46.1 µM), inactives show at the highest dose activity, negative = inhibition, most hits filed as inhibitors | hit rate 3% among 1,600 | AID 720537; also: nearly all actives have a fitted effect of over 70% in size
An asterisk follows results filed as active; i = inactive; ? = inconclusive; / = not tested or not shown; [ ] = dose if it differs, or a comment. Calls follow the shape of the dose curve; as a rule, active = well fitted curve in the direction sought with a large enough effect; inconclusive = small, poorly fitted or top-dose-only effect, or another doubt; inactive = no such curve, though single readings can be large; an effect the other way counts as inactive or inconclusive. Potency is read from the fitted curve at half-maximal effect.

SMILES	HepG2 tox-1	S2 tox	HT1080 IDH1KD tx	TGFb inhibitor	HT1080NT lethal	ATXN2 expr inh	TGFb CAGA inh	HepG2 tox-2	CCL64 TGFb inh	TGFb COP inh
Oc1ccc(C[C@H]2CNC(=S)N2CC2CCCN2C[C@H](Cc2ccc(O)cc2)N2C[C@H](Cc3ccccc3)N(CC3CCCCCC3)C2=S)cc1 (stereo not given in full)	-8%	i	-22%	7.9µM*	-11%	-27%	6.5µM*	-8%	10µM*	10%
Cc1ccccc1Nc1nc(Nc2ccccc2C)nc(SC2=NCCS2)n1	-22%	?	?	?	?	?	/	/	/	/
CC(C)C[C@@H](CN1CCC[C@@H]1CN1C(=S)NC[C@@H]1Cc1ccc(O)cc1)N1C[C@H](Cc2ccc(O)cc2)N(CC2CCCCCC2)C1=S	-89%	?	18µM*	4.5µM*	?	?	18µM*	18µM*	8.2µM*	49%
O=C1c2ccccc2C(=O)c2c1cccc2-n1nnc2ccccc21	-5%	i	4%	17%	7%	-16%	/	/	/	/
FC(F)(F)c1ccc(Cl)c(Nc2nnc(-c3ccncc3)s2)c1	-12%	i	17%	4%	13%	8%	/	/	/	/
COc1cc2c(c(OC)c1OC)-c1ccc(OC)c(=O)cc1C(NC(=O)c1ccccc1)CC2 (stereo not given)	-16%	i	0.021µM*	?	0.073µM*	1%	?	0%	?	?
Oc1cccc(Nc2nc(-c3ccccc3Cl)nc3ccccc23)c1	-8%	?	?	-20%	?	-27%	?	-15%	?	32%
COC(=O)c1cccc(-n2sc3ccccc3c2=O)c1	-34%	?	-18%	?	-21%	-7%	/	/	/	/
Cc1ccc(-c2n[nH]c(=O)c3ccccc23)cc1S(=O)(=O)N(C)C	-21%	?	-11%	2%	5%	14%	/	/	/	/
Cc1ccc(Cn2c(=O)c3ccccc3n3c(-c4ccccc4)nnc23)cc1	-5%	?	/	1%	/	1%	/	/	/	/
CCOc1ccccc1NC(=O)N(C)CCc1c(C)nn(CC)c1C	2%	i	/	6%	/	8%	/	/	/	/
O=C(Nc1cccc2ccccc12)c1ccc([N+](=O)[O-])s1	11µM*	i	?	8.9µM*	?	/	16µM*	26µM*	?	50%
CCCS(=O)(=O)NCc1c(C)ncc2c1CCN(C(=O)c1cccc(C(F)(F)F)c1)C2	/	i	/	/	/	/	/	/	/	/
COc1ccc(-n2c(=O)c3c4c(sc3n(Cc3ccc(F)cc3)c2=O)CCCC4)c(OC)c1	0%	i	/	2%	/	12%	/	/	/	/
CC1CCC(C(=O)N(c2cc(C#CC(C)(C)C)sc2C(=O)O)C2CCC(O)CC2)CC1 (stereo not given)	/	/	/	/	/	14%	/	/	/	/
Cn1cc([N+](=O)[O-])c(C(=O)Nc2ccc3nc(-c4ccccc4)[nH]c3c2)n1	25%	i	?	7.9µM*	?	44%	6.5µM*	?	12%	23%
CC[C@]12c3[nH]c4ccc(Cl)cc4c3CCN1C(=O)[C@@H](CC(=O)NC/C=C(\C)CCC=C(C)C)C[C@@H]2C(=O)N1CCN(C(=O)C2CC2)CC1	-68%	/	21µM*	10µM*	?	?	?	?	21µM*	66%
COc1ccc2c(Sc3ccccc3)c(C(=O)NCCc3ccc(Cl)cc3)[nH]c2c1	-1%	i	/	-9%	/	3%	/	/	/	/
O=C(Cn1ncc(Cl)c(Cl)c1=O)N1CCN(S(=O)(=O)c2ccc3ccccc3c2)CC1	-54%	/	3.7µM*	4µM*	2.6µM*	?	2.6µM*	2.6µM*	5.2µM*	-22%
Cc1ccccc1-c1cc2c(c(OC3CCOC3)c1)OCCN(C(=O)Cn1cccn1)C2 (stereo not given)	/	i	/	/	/	/	/	/	/	/
N#C/C(=N\Nc1ccccc1Cl)C(=O)c1ccccc1	-16%	?	?	?	?	5%	/	/	/	/
Cc1ccc(CN2CCOc3ccc(CN4CCN(CCO)CC4)cc3C2)s1	/	i	/	/	/	/	/	/	/	/
Cc1ccc(NC(=O)C2(c3ccc([N+](=O)[O-])cc3)CCCC2)cc1	1%	i	0%	?	-18%	/	-28%	-9%	-10%	0%
CCOC(=O)N1CCN(Cc2ccc(O)c3ncccc23)CC1	-48%	?	6.5µM*	7.1µM*	21µM*	-25%	?	?	5.8µM*	0%
Cc1ccc(CNC(=O)C2CCN(S(=O)(=O)c3cc(-c4noc(C)n4)ccc3C)CC2)cc1	-26%	i	/	?	/	-17%	/	/	/	/
COc1ccccc1-c1cc(C(F)(F)F)nc(S(=O)(=O)CCCC(=O)N2CCCCC2C)n1 (stereo not given)	-101%	/	23µM*	10µM*	?	?	9.2µM*	18µM*	4.6µM*	?
COc1cc(/C=C2/C=Cc3ccccc32)ccc1N(C)C	-48%	/	/	-1%	/	/	/	/	/	/
CCOc1ccc(NC(=O)CN2C(=O)C(c3ccccc3)=NC23CCC(C)CC3)cc1 (stereo not given)	-21%	/	/	?	/	/	/	/	/	/
COc1cccc(CNc2nc3cc(-c4ccsc4)sc3c(=O)n2C)c1OC	3%	?	?	?	?	?	?	?	?	20%
